# Screening data as filed in PubChem.
# Sampled rows, rich in hits. Any-hit rate of the full collection: about 3.4%.
# MITF inh: MITF inhibitors, primary screen, biochemical, AlphaScreen, human. AID 1259374, 2018. inhibition, % at 2.6 µM. AlphaScreen MITF homodimerization, bead proximity signal. actives 0.91% (n = 650,000); in the data active = inhibition above about 50%
# FBW7 act: FBW7 E3 ligase activators, primary screen, biochemical, AlphaScreen, human | F-box/WD repeat-containing protein 7 (Homo sapiens), Q969H0 | AlphaScreen FBW7–phospho-cyclin E peptide binding, activator screen | normalized activity (activation), % at 26.1 µM | actives 0.13% (n = 650,000); in the data active = normalized activity above about 1.9%;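 note: purified mutant Fbw7 with reduced substrate affinity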
# GPR151 ag: activators of human GPR151, primary screen, cell-based, PathHunter beta-arrestin, luminescence; G-protein coupled receptor 151 (Homo sapiens), Q8TDV0; PathHunter beta-arrestin GPR151 cells; activation, % at 11.2 µM; actives 1% (n = 650,000); in the data active = activation above about 4.9%
# TEAD-YAP block: TEAD-YAP interaction inhibition, primary screen, TEAD-YAP interaction inhibitor project, luminescence, HEK-TIYL cells. TEAD-Gal4/YAP UAS-luciferase luminescence. actives 1.4% (n = 640,000). inhibition, % at 9.12 µM; in the data active = inhibition above about 32%
# GPR151 confirm: GPR151 activators, triplicate retest, confirmation, cell-based, PathHunter beta-arrestin, luminescence; shares compounds with GPR151 ag; GPR151 PathHunter beta-arrestin cells, 90 min; % of EA-reagent control over plate median; activation, % at 11.2 µM; 6,700 tested, under 10 active; AID 1508609, 2020;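 active = mean percent activation across replicates above the confirmation screen cutoff of 4.91%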
# GPR119 ag: GPR119 activators in beta-arrestin cells, counter-screen for GPR151 activator project, cell-based, PathHunter beta-arrestin, luminescence, triplicate; actives 0.3% (n = 6,700); activation, % at 11.2 µM; 90 min; 0 = compound-well median, 100 = enzyme-acceptor control; shares compounds with GPR151 ag;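 active = mean percent activation in the counterscreen above 29.09%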;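 note: counterscreen on off-target GPR119 to flag nonselective hits from the GPR151 activator screen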
# Target sequence (Q8TDV5 whole entry, looked up): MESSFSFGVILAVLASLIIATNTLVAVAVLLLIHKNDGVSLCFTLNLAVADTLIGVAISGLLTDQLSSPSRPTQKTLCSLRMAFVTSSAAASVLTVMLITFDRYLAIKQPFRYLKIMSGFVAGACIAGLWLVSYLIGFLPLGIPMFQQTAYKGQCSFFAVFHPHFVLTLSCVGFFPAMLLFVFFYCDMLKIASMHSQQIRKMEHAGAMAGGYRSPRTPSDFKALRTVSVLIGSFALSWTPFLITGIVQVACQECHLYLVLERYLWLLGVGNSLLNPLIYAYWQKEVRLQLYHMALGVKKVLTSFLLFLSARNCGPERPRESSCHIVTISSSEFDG
# Numbers stand for hits; n = inactive; x = no result shown; ! = not confirmed by another sample.
SMILES,MITF inh,FBW7 act,GPR151 ag,TEAD-YAP block,GPR151 confirm,GPR119 ag
CCSc1nnc2c(n1)OC(c1ccc(Br)cc1)Nc1ccccc1-2 (centres undefined),n,n,n,n,x,x
CCCCc1ccc(-c2ccc(CC)cn2)cc1,n,n,n,n,x,x
CC1=C(C)/C(=N/OC(=O)c2ccc(C)cc2)C=CC1=O,n,n,7.0,n,n,n
CN(C)/C=N/n1cnc2scc(-c3ccc(Cc4ccccc4)cc3)c2c1=O,n,n,n,n,x,x
CCN1CCc2c(sc(NC(=S)NC(=O)/C=C/c3ccccc3)c2C(N)=O)C1,n,n,n,n,x,x
O=c1oc2ccc(Br)cc2cc1-c1csc(-c2ccc(Cl)cc2)n1,n,n,n,n,x,x
O=C(Nc1ncc(Cc2ccc(Cl)cc2Cl)s1)c1ccc(Cl)cc1,n,n,5.7,n,n,n
Cc1ccc(NC(=O)NC2(C(=O)NCc3ccncc3)CCCCC2)cc1,n,n,5.4,n,n,n
Cc1ccc(S(=O)(=O)NCCOC23CC4CC(CC(C4)C2)C3)cc1C,n,n,n,n,x,x
N#CC1=C(N)C(C#N)(C#N)C(c2ccc(O)cc2)C2CCCC=C12 (centres undefined),n,n,n,n,x,x
CC(C)Oc1ccccc1/C=C1/SC(N2CCN(C)CC2)=NC1=O,n,n,n,n,x,x
O=Nc1onc(-c2ccc([N+](=O)[O-])cc2)c1NO,n,n,n,n,x,x
Cc1nc(N2CCCCC2)c2c(C)c(C(=O)N3CCN(c4ccccc4)CC3)sc2n1,n,n,5.3,n,n,n
O=C(c1cc(Oc2ccc(-c3cnc4ccccc4n3)cc2)nc2ccccc12)N1CCCCC1,n,n,n,n,x,x
COc1ccc(C(C)(C)C)cc1NC(=O)COn1nnc2ccc(C(F)(F)F)cc21,n,n,5.1,n,n,n
CCN1CCN(CCOc2ccccc2CO)CC1,n,n,n,n,x,x
COc1ccc(CCNS(=O)(=O)c2ccc3c(c2)OCCN3C)cc1OC,n,n,5.2,n,n,n
Nc1c(-c2ccccc2)c(-c2ccccc2)nn1Cc1ccccc1,n,n,6.9,n,n,n
COC(=O)c1ccc2nc(-c3ccc(S(C)(=O)=O)cc3)cn2c1,n,n,n,n,x,x
CCCNC(=O)c1cc(NCC)nc2ccccc12,n,n,5.2,n,n,n
O=[N+]([O-])c1ccccc1CNc1ccc(F)c(Cl)c1,n,n,5.9,n,n,n
COc1cccc(CNC(=O)CN(C)c2nnc(N3CCCC3=O)s2)c1OC,n,n,5.3,n,n,n
Cc1[nH]n(-c2ccccc2)c(=O)c1C(c1ccccc1)c1c(C)[nH]n(-c2ccccc2)c1=O,n,n,n,n,x,x
CC(=O)Nc1ccc(NC(=O)C(Sc2ccccc2)c2ccccc2)cc1 (centres undefined),n,n,n,n,x,x
CCOC(=O)Cc1csc(NC(=O)c2c(O)c3ccccc3n(CC)c2=O)n1,n,n,n,n,x,x
SMILES,MITF inh,FBW7 act,GPR151 ag,TEAD-YAP block,GPR151 confirm,GPR119 ag
O=C(Cc1ccc2c(c1)OCO2)N1CCC(O)(c2cccc(F)c2)CC1,n,n,6.8,n,n,n
NC(=O)c1ccccc1NS(=O)(=O)c1ccc(Cl)cc1F,n,n,n,n,x,x
COc1ccc(CCNC(=O)[C@@H](NC(N)=O)C(C)C)cc1OC,n,n,n,n,x,x
CC(NC(=O)c1cnccn1)c1nc(-c2ccc(Cl)cc2)n[nH]1 (centres undefined),n,n,8.1,n,n,n
O=C(O)c1cccc(-n2nnnc2-c2ccccc2)c1,n,n,5.8,n,n,n
O=C1NC2(CCN(C(=O)C3(c4ccc(Cl)cc4)CC3)CC2)Oc2ccccc21,n,n,n,n,x,x
COc1ccc(NC(=O)Nc2ncn(Cc3ccc(F)cc3Cl)n2)c(OC)c1,n,n,n,n,x,x
CCN(CC)S(=O)(=O)c1cc(C(=O)Nc2ccc(Br)cc2)ccc1Br,n,n,n,n,x,x
